Values without a mark were called inactive. The rule behind the calls is not given here.
These compounds were tested against Pantothenate synthetase (Mycobacterium tuberculosis (strain ATCC 25618 / H37Rv)) (UniProt P9WIL5) (assay: Recombinant Mtb pantothenate synthetase (PanC) inhibitors, coupled enzyme, confirmatory (AID 375;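 note: 0% = full reaction with vehicle and 100% = no enzyme background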)). Conditions: coupled enzyme assay; at 10 µM, hits give high values.
Sequence of Pantothenate synthetase (Mycobacterium tuberculosis (strain ATCC 25618 / H37Rv)) (P9WIL5 whole entry, looked up): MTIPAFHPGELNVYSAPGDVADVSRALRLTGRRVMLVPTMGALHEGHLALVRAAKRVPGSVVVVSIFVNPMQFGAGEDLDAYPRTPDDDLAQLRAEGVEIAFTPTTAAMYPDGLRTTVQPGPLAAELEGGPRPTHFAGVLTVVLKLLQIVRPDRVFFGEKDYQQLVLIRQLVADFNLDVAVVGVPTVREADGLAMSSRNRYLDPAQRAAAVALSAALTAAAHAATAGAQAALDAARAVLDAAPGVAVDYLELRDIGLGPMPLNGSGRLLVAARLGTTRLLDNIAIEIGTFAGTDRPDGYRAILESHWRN
`COC(=O)c1sc(N2C(=O)C(O)=C(C(=O)c3ccc(C)o3)C2c2ccc(F)cc2)nc1C` (stereo unspecified) gave an inhibition of 8%. Work on `CCc1ccc2c(CN(CC)Cc3nc4ccccc4c(=O)[nH]3)cc(=O)oc2c1` yielded an inhibition of 0%. For `c1cc(CNc2ccc3c(c2)OCO3)ccn1`, the inhibition was 0%. For `CC(NC(=O)NC12CC3CC(CC(C3)C1)C2)C1CCCO1` (stereo unspecified), the inhibition was 5%. Work on `O=C(O)c1cccc(NC(=O)C23CC4CC(C2)CC(n2cnc(Cl)n2)(C4)C3)c1` yielded an inhibition of 1%. For `CS(=O)(=O)N(Cc1ccco1)CC(O)Cn1c2ccccc2c2ccccc21` (stereo unspecified), the inhibition was 0%. For `CC1CCc2nn(CC(=O)NCCN3CCCCC3C)cc2C1` (stereo unspecified), the inhibition was 0%. In the case of `Cc1nn(C)cc1NC(=O)CCSc1nc(-c2ccco2)cc(C(F)(F)F)n1`, the inhibition is reported as 0%. For `CCCC(C(=O)NCc1ccco1)N(C(=O)CNS(=O)(=O)c1ccc(Cl)cc1)C1CCCC1` (stereo unspecified), the inhibition was 0%. `Cc1cc(/C=N/n2cnnc2)c(C)n1-c1cccc(Cl)c1` gave an inhibition of 0%. Compound `COc1ccc2c(C)nc(Nc3nc(C)cc(C)n3)nc2c1` has an inhibition of 6%. `O=S(=O)(c1cccc(S(=O)(=O)N2CCC(N3CCCCC3)CC2)c1)N1CCOCC1` showed an inhibition of 0%. In the case of `CCc1ccc(NC(=O)c2cccnc2)cc1`, the inhibition is reported as 16%. `COc1cc2c(cc1OC)C(C)N(C(=O)Cn1ncc3c1-c1ccccc1OC3)CC2` (stereo unspecified) gave an inhibition of 0%. `O=C(C1CCCO1)N1CCN(S(=O)(=O)c2ccccc2)CC1` (stereo unspecified) showed an inhibition of 0%. `COc1ccc(NC(=O)NCCN2C(=O)C3C4C=CC(C4)C3C2=O)cc1` (stereo unspecified) showed an inhibition of 1%. Compound `Cc1nc(-c2ccc(NC(=O)c3cccs3)cc2)cs1` has an inhibition of 0%. `COc1ccc(S(=O)(=O)NCCCN2CCOCC2)c2ccccc12` gave an inhibition of 0%. `COc1ccc(CNc2nc3nc(C)cc(C)n3n2)cc1OC` showed an inhibition of 1%. Work on `CCOC(=O)CSc1nnc(NCC(=O)OC(C)C)c(=O)[nH]1` yielded an inhibition of 4%. With `CCOC(=O)c1oc2ccccc2c1NC(=O)COC` the inhibition was 0%.
